Screen size: about 3,200 compounds; about 300 (9.4%) showed activity. Only a selection was taken, and actives are over-represented in it overall.
Test system: A673/TR/shEF
Test: cell viability (LOESS-normalised, relative to median of negative controls) (log2 ratio); higher = more viable cells (less compound effect), active = hit call of the paper (over 3 MAD below the median)
Settings: treatment time: 72 h
How it was run: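 Viability of A673/TR/shEF Ewing sarcoma cells was determined by CellTiter-Glo luminescence. The cells, at 1,500 per well in 384-well plates, were grown with or without doxycycline from 24 h before compound addition to switch on EWS-FLI1 shRNA knockdown, then exposed for three days to library compounds at two or more concentrations or to DMSO controls. Signals were LOESS-corrected plate by plate, normalised to the negative-control median and log2-transformed.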

[1] = 0.25 µM, library screen: screen1, EWS-FLI1 expression: high (no doxycycline)
[2] = 0.25 µM, library screen: screen1, EWS-FLI1 expression: low (doxycycline-induced shRNA knockdown)
[3] = 2.5 µM, library screen: screen1, EWS-FLI1 expression: high (no doxycycline)
[4] = 2.5 µM, library screen: screen1, EWS-FLI1 expression: low (doxycycline-induced shRNA knockdown)

Measured: cell viability (log2)

CN1CCN(c2nc3ccccn3c(=O)c2/C=C2\SC(=S)N(CC3CCCO3)C2=O)CC1 (stereo unspecified)
inactive: [1] 0.134 | [2] 0.0801 | [3] 0.0647 | [4] 0.048

CCSc1nnc(-c2ccc([N+](=O)[O-])cc2)n1-c1ccccc1
inactive: [1] 0.0862 | [2] 0.0888 | [3] 0.0629 | [4] 0.153

COc1cc(C2NC(=S)NC(C)=C2C(=O)Nc2cccc(Cl)c2)cc(OC)c1OC (stereo unspecified)
inactive: [1] 0.123 | [2] 0.0893 | [3] 0.204 | [4] 0.0553

CCN(CCCc1ccccc1)CCCc1ccccc1
inactive: [1] 0.0709 | [2] 0.129 | [3] 0.11 | [4] 0.151

Cc1cc(O)c(C)c2c1C(=O)Oc1c(C)c(O)c(C(=O)O)c(C)c1O2
inactive: [1] 0.09 | [2] 0.103 | [3] 0.0454 | [4] 0.145

COc1cc2c(cc1OC)[C@@H]1C(=O)c3ccc4c(c3O[C@@H]1CO2)C=CC(C)(C)O4
active: [1] -0.591 | [2] -0.253 | [3] -2.11 | [4] -0.84

CC1(O)/C=C\C=C(\CO)C2CC(C)(C)C2(O)CC1 (stereo unspecified)
inactive: [1] 0.0666 | [2] 0.000836 | [3] 0.128 | [4] 0.00974

Cc1cc(Nc2ccc(O)cc2)n2c(nc3ccccc32)c1C#N
inactive: [1] 0.079 | [2] 0.0759 | [3] 0.0987 | [4] 0.0687

CCCCCCCCCCCCCCCCCC(=O)OC[C@H](COP(=O)(O)OCC(O)COP(=O)(O)OC[C@@H](COC(=O)CCCCCCCCCCCCCCCCC)OC(=O)CCCCCCCCCCCCCCCCC)OC(=O)CCCCCCCCCCCCCCCCC (stereo partly specified)
inactive: [1] 0.0223 | [2] 0.0715 | [3] 0.128 | [4] 0.138

CCC(C)C(=O)c1c(O)c(C)c2oc3c(C)c(O)c(C(=O)C(C)CC)c(O)c3c2c1O (stereo unspecified)
active: [3] -0.592
inactive: [1] 0.0233 | [2] 0.116 | [4] -0.0271

COc1ccc(OC)c(C2NC(=O)NC(C)=C2C(=O)Nc2ccccc2Cl)c1 (stereo unspecified)
inactive: [1] 0.0793 | [2] 0.107 | [3] 0.0921 | [4] 0.116

C=C(C)C1Cc2c(ccc(C(=O)O)c2O)O1 (stereo unspecified)
inactive: [1] 0.0493 | [2] -0.00474 | [3] 0.106 | [4] 0.105

COc1cc2c(cc1OC)[C@@H]1C(=O)c3c(O)cc4c(c3O[C@@H]1CO2)C=CC(C)(C)O4
active: [1] -0.205 | [2] -0.261 | [3] -0.213
inactive: [4] -0.138

COc1ccccc1-c1coc2cc(O)ccc2c1=O
inactive: [1] 0.111 | [2] 0.0685 | [3] 0.111 | [4] -0.0147

COc1cc(C(=O)O)c(O)c2c1OCO2
inactive: [1] -0.00582 | [2] -0.144 | [3] 0.116 | [4] -0.0061

C[C@@H]1C[C@H]2[C@@H]3C[C@H](F)C4=CC(=O)C=C[C@]4(C)[C@@]3(F)[C@@H](O)C[C@]2(C)[C@H]1C(=O)COC(=O)C(C)(C)C
inactive: [1] 0.00935 | [2] -0.0577 | [3] 0.0831 | [4] -0.0529

COc1cc(O)c(C(=O)c2ccccc2)c(OC)c1
inactive: [1] 0.0618 | [2] 0.0186 | [3] 0.0469 | [4] 0.0894

OC[C@H]1O[C@@](CO)(O[C@H]2O[C@H](CO)[C@@H](O)[C@H](O)[C@H]2O)[C@@H](O[C@H]2O[C@H](CO)[C@@H](O)[C@H](O)[C@H]2O)[C@@H]1O
inactive: [1] 0.0123 | [2] 0.0415 | [3] 0.0346 | [4] 0.126

COCCOC(=O)C1=C(C)NC(=S)NC1c1ccccc1OC (stereo unspecified)
inactive: [1] 0.0949 | [2] 0.0382 | [3] 0.0563 | [4] 0.0651

C=CC(C)(CCC1C(=C)CC(OC(C)=O)C2C(C)(C)CCCC12C)OC(C)=O (stereo unspecified)
inactive: [1] 0.025 | [2] 0.066 | [3] 0.163 | [4] -0.0558

O=C1[C@H](Cc2ccc(O)cc2)N2C(=O)CCN(C(=O)NCc3ccccc3)[C@H]2CN1Cc1cccc2ccccc12
active: 25 µM, library screen: screen3, EWS-FLI1 expression: high (no doxycycline) -1.07 | 25 µM, library screen: screen3, EWS-FLI1 expression: low (doxycycline-induced shRNA knockdown) -1.18
inactive: 0.103 µM, library screen: screen3, EWS-FLI1 expression: high (no doxycycline) -0.0101 | 0.103 µM, library screen: screen3, EWS-FLI1 expression: low (doxycycline-induced shRNA knockdown) 0.068 | 0.308 µM, library screen: screen3, EWS-FLI1 expression: high (no doxycycline) 0.0453 | 0.308 µM, library screen: screen3, EWS-FLI1 expression: low (doxycycline-induced shRNA knockdown) 0.0327 | 0.926 µM, library screen: screen3, EWS-FLI1 expression: high (no doxycycline) 0.0157 | 0.926 µM, library screen: screen3, EWS-FLI1 expression: low (doxycycline-induced shRNA knockdown) 0.0736 | 2.8 µM, library screen: screen3, EWS-FLI1 expression: high (no doxycycline) 0.0365 | 2.8 µM, library screen: screen3, EWS-FLI1 expression: low (doxycycline-induced shRNA knockdown) 0.0441 | 8.3 µM, library screen: screen3, EWS-FLI1 expression: high (no doxycycline) -0.0756 | 8.3 µM, library screen: screen3, EWS-FLI1 expression: low (doxycycline-induced shRNA knockdown) -0.205

O=C(O)[C@@H]1C2CC3c4[nH]c5ccccc5c4CCN3CC2CC[C@@H]1O (stereo partly specified)
inactive: [1] 0.0321 | [2] 0.0471 | [3] 0.097 | [4] 0.142
